The record followed here is PubChem BioAssay (NCI).

Compounds without any hit were thinned out: in the full panel of roughly 83,000, 20% have a hit.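 Negative percent growth values reflect cell death: -40 means 40% of the cells present at the start died, and -100 means all died.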 Values without a mark were called inactive. The source made the active and inactive calls. The calls were made as follows: active = growth percent below 10; inactive = the rest.

Assay in all cases: NCI-60 one-dose screen, 48 h (100 = growth as untreated, 0 = no growth, -100 = all killed)
Holding throughout (conditions): 10 µM unless noted

Assay [1] has as its system T-47D breast.
The subject of assay [2] is BT-549 breast.
Assay [3] has as its system MDA-MB-435 melanoma.
Assay [4] deals with SW-620 colon.
Assay [5] concerns MCF7 breast.
The subject of assay [6] is HCT-116 colon.
Assay [7] concerns HCC-2998 colon.
Assay [8] relates to KM12 colon.

As for `Cc1cccc(Oc2ccc(Nc3ncnc4ccc(NC(=O)CNCCO)cc34)cc2Cl)c1`, the growth was 35.7% in assay [1]; 73.4% in assay [2]; 55.7% in assay [3]; 77.9% in assay [4]; 47.1% in assay [5]; 37.2% in assay [6]. In addition, the values for the growth in assay [7] and in assay [8] were 66.8% and 76.8%, respectively.

With `COc1ccc(/C=C/c2n[nH]c3ccc(N4CCOC4=O)cc23)cc1`, the growth is 17.6% in assay [1]; 16.1% in assay [2]; 44.4% in assay [3]; 1.51% (active) in assay [4]; 2.37% (active) in assay [5]; 8.08% (active) in assay [6]. Also, the growth in assay [7] was 31.5%; in assay [8], 8.51% (active).

For `CS(=O)(=O)c1ccc(-c2cc3c(oc2=O)-c2ccccc2OC3O)cc1` (stereo not drawn), the growth was 90.4% in assay [1]; 107% in assay [2]; 111% in assay [3]; 97.8% in assay [4]; 84.8% in assay [5]; 95.9% in assay [6]. Moreover, the growth was 97.5% in assay [7] and 95.1% in assay [8].

`O=S(=O)(NCCCNc1nccc(-c2c(-c3cccc(O)c3)nc3occn23)n1)c1ccc(Br)cc1`: the growth in assay [1] was 83.2%; in assay [2], 105%; in assay [3], 40.6%; in assay [4] it was 112%; in assay [5], 98.8%; in assay [6] it was 65.2%. The results for the growth in assay [7] and in assay [8] were 121% and 94.4%, respectively.

Take `CCN(CC)CCSCCCNc1c(C)cnc2cc(Cl)ccc12`: the growth in assay [1] is 96.5%; in assay [2], 85.6%; in assay [3], 85.1%; in assay [4], 88.3%; in assay [5], 79.4%; in assay [6], 52.9%. Also, the growth in assay [7] is 91%; in assay [8], 91.6%.

`O=C(CN1CCOCC1)Nc1ccc2ncnc(Nc3ccc(Oc4cccc(C(F)(F)F)c4)c(Cl)c3)c2c1`: the growth in assay [1] is 19.5%; in assay [2], 70.1%; in assay [3], 65.5%; in assay [4], 82.2%; in assay [5], 34.2%; in assay [6], 45.1%. Also, the growth in assay [7] is 87.1%; in assay [8] it was 74.2%.

`CCOC(=O)c1c(C)nc2c(c1N)C(=O)C(=O)N2Cc1ccc(C(F)(F)F)cc1`: the growth is 44% in assay [1]; 53.4% in assay [2]; 6.09% (active) in assay [3]; 35.6% in assay [4]; 11.7% in assay [5]; 27.2% in assay [6]. Moreover, the growth is 98.1% in assay [7] and 27.8% in assay [8].

On to `CC1CCN(C(=O)OCc2nc3nc(Cl)nc(N4CCOCC4)c3[nH]2)CC1`, for which the growth in assay [1] is -61.6% (active); in assay [2], -66% (active); in assay [3] it was -76.5% (active); in assay [4] it was -55.6% (active); in assay [5], -18.9% (active); in assay [6] it was -74.1% (active). In addition, the results for the growth in assay [7] and in assay [8] were 2.05% (active) and 9.43% (active), respectively.

Consider `c1ccc(N2N=C(c3cccc(Nc4ccncc4)c3)CC2c2ccc3c(c2)OCO3)cc1` (stereo not drawn), for which the growth was 48.5% in assay [1]; 80% in assay [2]; -73.2% (active) in assay [3]; -53.6% (active) in assay [4]; 2.01% (active) in assay [5]; 63.3% in assay [6]. For the same molecule, the growth was 0.363% (active) in assay [7] and 8.25% (active) in assay [8].

Regarding `COc1ccc(-c2cnnc3c(-c4cccc(C(F)(F)F)c4)cnn23)cc1`, the growth in assay [1] is 48.9%; in assay [2], -34.9% (active); in assay [3], 47.2%; in assay [4] it was 79.3%; in assay [5], 73.9%; in assay [6], 2.24% (active). The growth in assay [7] was 81.5%; in assay [8] it was 82.6%.

Turning to `Cc1ccc(S(=O)(=O)Nc2ccc(Cl)cc2)cc1`, the growth was 106% in assay [1]; 106% in assay [2]; 101% in assay [3]; 105% in assay [4]; 93.7% in assay [5]; 97.4% in assay [6]. Besides, the growth in assay [7] was 104%; in assay [8] it was 105%.

On to `CCCCCCOc1ccc(C(=N)N(CCCC)CCCC)c2ccccc12`, for which the growth was -65.5% (active) in assay [1]; -94.6% (active) in assay [2]; -89.5% (active) in assay [3]; -61.3% (active) in assay [4]; -74.8% (active) in assay [5]; -99.2% (active) in assay [6]. Further, the growth in assay [7] was -98% (active); in assay [8], -90.3% (active).

Take `CC[C@@]12C=CCN3CC[C@]4(c5cc(NC(=O)COc6cc(OCC(=O)Nc7cc8c(cc7OC)N(C)[C@H]7[C@@](O)(C(=O)OC)[C@H](OC(C)=O)[C@]9(CC)C=CCN%10CC[C@]87[C@@H]%109)cc7oc(-c8ccccc8)cc(=O)c67)c(OC)cc5N(C)[C@@H]4[C@](O)(C(=O)OC)[C@H]1OC(C)=O)[C@H]32`: the growth was 77.3% in assay [1]; 61.4% in assay [2]; 42% in assay [3]; 20.3% in assay [4]; 26.1% in assay [5]; 0.866% (active) in assay [6]. The figures for the growth in assay [7] and in assay [8] were -8.78% (active) and -39.3% (active), respectively.

For `COc1ccc(C(=O)c2cc3c(N)c(C(=O)Nc4cccc(Br)c4C)sc3nc2C)cc1`, the growth was 54.6% in assay [1]; 33.5% in assay [2]; -10.4% (active) in assay [3]; 23.4% in assay [4]; 17.5% in assay [5]; 6.78% (active) in assay [6]. In addition, the growth in assay [7] was 18.1%; in assay [8], 11.3%.

With `COc1cc(OC)cc(C2C3=C(COC3=O)Nc3cc(OC)ccc32)c1` (stereo not drawn), the growth is 68.8% in assay [1]; -2.09% (active) in assay [2]; -30% (active) in assay [3]; 26.6% in assay [4]; 15.7% in assay [5]; 1.55% (active) in assay [6]. Besides, the growth in assay [7] was 1.15% (active); in assay [8] it was -3.49% (active).

In the case of `O=C(Nc1nc2ccc(S(=O)(=O)Nc3ccc(C4(C(F)(F)F)CC4)cc3)cc2[nH]1)c1cnccn1`, the growth in assay [1] is 31.7%; in assay [2], 44.6%; in assay [3], -29.8% (active); in assay [4] it was 18.5%; in assay [5], 18.2%; in assay [6], 26.2%. In addition, the growth is 63.4% in assay [7] and 9.67% (active) in assay [8].

Regarding `Clc1ccc(C2CC(c3cccc(Nc4ccncc4)c3)=NN2c2cc(Cl)cc(Cl)c2)cc1` (stereo not drawn), the growth in assay [1] is 86.4%; in assay [2] it was 104%; in assay [3], 12.7%; in assay [4], -73.1% (active); in assay [5] it was -8.62% (active); in assay [6], -74.2% (active). Also, the growth was 19.6% in assay [7] and 9.65% (active) in assay [8].

In the case of `COc1ccc(/C=C\c2nc3ccccc3s2)cc1OP(=O)(O)O`, the growth was 41.4% in assay [1]; 44.3% in assay [2]; -70.4% (active) in assay [3]; 23.2% in assay [4]; 21.7% in assay [5]; 25.9% in assay [6]. The growth in assay [7] is 66.9%; in assay [8] it was 31.4%.

In the case of `C=C(C)[C@H]1CC/C(C)=C/CC[C@]2(C)O[C@H]2CC/C(COC(=O)[C@@H](OC(C)=O)[C@H](NC(=O)c2ccccc2)c2ccccc2)=C\[C@@H]1O`, the growth in assay [1] was 73.6%; in assay [2], 97.1%; in assay [3], 92.3%; in assay [4], 105%; in assay [5] it was 81.2%; in assay [6], 89.6%. Also, the results for the growth in assay [7] and in assay [8] were 96.5% and 99.6%, respectively.

Take `O=S(=O)(NCCNc1nccc(-c2c(-c3cccc(F)c3)nc3occn23)n1)c1cccc2ccccc12`: the growth in assay [1] was 29.9%; in assay [2] it was 78.3%; in assay [3], 32.8%; in assay [4], 72.1%; in assay [5], 27.8%; in assay [6] it was 36.1%. For the same molecule, the growth is 79.7% in assay [7] and 49.6% in assay [8].

Regarding `COc1cc(-c2nc3occn3c2-c2ccnc(NCCNS(=O)(=O)c3ccc(Cl)cc3)n2)ccc1F`, the growth is 51.6% in assay [1]; 95.5% in assay [2]; 62.2% in assay [3]; 109% in assay [4]; 65.5% in assay [5]; 63.6% in assay [6]. In addition, the growth in assay [7] is 103%; in assay [8], 86.9%.

As for `Nc1nnc(C(=O)c2cnc3n(c2=O)CCCCC3)s1`, the growth in assay [1] is 98.5%; in assay [2], 108%; in assay [3], 106%; in assay [4], 100%; in assay [5], 98.8%; in assay [6], 103%. Also, the growth in assay [7] is 106%; in assay [8], 105%.

Consider `COc1ccc2c(/C=C3/C(=O)NC(=S)NC3C)cc(=O)oc2c1` (stereo not drawn), for which the growth in assay [1] was 88%; in assay [2], 103%; in assay [3], 102%; in assay [4], 103%; in assay [5], 90.1%; in assay [6], 95.6%. In addition, the growth in assay [7] was 96%; in assay [8], 99.7%.

Consider `Cc1ccc(/C=C/C(=O)c2ccc(N)cc2)c(C)c1`, for which the growth in assay [1] is 101%; in assay [2], 89.6%; in assay [3] it was 77%; in assay [4], -69.1% (active); in assay [5] it was 35%; in assay [6] it was 35.8%. Moreover, the growth in assay [7] was 106%; in assay [8], 63.3%.

Consider `CCNC(=S)NNC(=O)c1cc2ccc1CCc1ccc(cc1)CC2`, for which the growth in assay [1] was 95.8%; in assay [2], 102%; in assay [3], 100%; in assay [4], 101%; in assay [5], 93.6%; in assay [6] it was 92.5%. Besides, the growth was 103% in assay [7] and 102% in assay [8].

Take `COc1c(Cl)cc(Cl)c2ccc(C=C3C(=O)NC(=S)NC3=O)nc12`: the growth was 101% in assay [1]; 90.2% in assay [2]; 106% in assay [3]; 104% in assay [4]; 90.7% in assay [5]; -76.2% (active) in assay [6]. The growth in assay [7] was 99.2%; in assay [8], 112%.

`CCOC(=O)c1cnc2c(cnn2CC)c1NN=C(C)C`: the growth in assay [1] is 87.7%; in assay [2] it was 91%; in assay [3], 108%; in assay [4] it was 104%; in assay [5] it was 88.7%; in assay [6], 86.5%. For the same molecule, the growth in assay [7] was 94.9%; in assay [8], 96.5%.

On to `COc1cc(-c2nc3sccn3c2-c2ccnc(NCCNS(=O)(=O)c3ccc(F)cc3)n2)ccc1F`, for which the growth in assay [1] was -3.67% (active); in assay [2], 10.5%; in assay [3], 2.5% (active); in assay [4], 26.9%; in assay [5], 5.83% (active); in assay [6], 6.58% (active). Moreover, the growth in assay [7] was 43.5%; in assay [8] it was 9.07% (active).

`COc1cc2nc(-c3ccc(C#N)cc3)[nH]c(=O)c2cc1OC`: the growth in assay [1] is 112%; in assay [2], 293%; in assay [3], 103%; in assay [4], 110%; in assay [5], 100%; in assay [6] it was 94.3%. Besides, the figures for the growth in assay [7] and in assay [8] were 83.1% and 111%, respectively.

For `Cn1c2c(Cl)c(Cl)ccc2c2cc(N)[nH]c(=O)c21`, the growth in assay [1] is 79.7%; in assay [2], 64.2%; in assay [3], 107%; in assay [4], 77.8%; in assay [5], 72.4%; in assay [6] it was 83.1%. For the same molecule, the growth in assay [7] is 85%; in assay [8], 94.2%.

For the molecule `C=C(C)[C@@H]1CC[C@]2(C(=O)NCC(=O)OC)CC[C@]3(C)[C@H](CC[C@@H]4[C@@]5(C)Cc6c([nH]c7ccccc67)C(C)(C)[C@@H]5CC[C@]43C)[C@@H]12`, the growth in assay [1] is 47.7%; in assay [2], 81.3%; in assay [3], 90%; in assay [4] it was 83%; in assay [5], 63.5%; in assay [6], 42%. Also, the growth is 103% in assay [7] and 79.2% in assay [8].
